Assay results from PubChem BioAssay.
Activity calls are given as the source filed them.

Columns and labels:
[1] = system: Human papillomavirus type 1a protein E7 (residues 44-93); experiment: HPV1a E7 fragment binders on microarrays, primary screen, biochemical, small-molecule microarray, residues 44-93, 635 nm fluorescence (AID 1108); conditions: small-molecule microarray binding, fluorescence 635 nm; higher = more signal;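 also: E7 fragment applied at 1 µg/mL in TBST for 1 h at 4 C; score combines spot fluorescence with its signal to noise ratio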
[2] = modulators of HCV replicon luciferase signal, primary screen, HCV replication inhibitor project, Huh7 cells, luciferase reporter (AID 1109); conditions: 48 h, higher = more signal;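 also: huh7 hepatoma cells harbouring a luciferase neomycin HCV replicon reporter; luciferase luminescence as measure of HCV replicon replication; test concentration not given here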
[3] = molecular target: Left-right determination factor 2 (Homo sapiens) (UniProt O00292); experiment: LEFTY2 binders on small-molecule microarrays, primary screen, biochemical, small-molecule microarray, 635 nm fluorescence scan (AID 1110); conditions: LEFTY2 binding, higher = more signal
Left-right determination factor 2 (Homo sapiens), sequence (O00292 whole entry, looked up): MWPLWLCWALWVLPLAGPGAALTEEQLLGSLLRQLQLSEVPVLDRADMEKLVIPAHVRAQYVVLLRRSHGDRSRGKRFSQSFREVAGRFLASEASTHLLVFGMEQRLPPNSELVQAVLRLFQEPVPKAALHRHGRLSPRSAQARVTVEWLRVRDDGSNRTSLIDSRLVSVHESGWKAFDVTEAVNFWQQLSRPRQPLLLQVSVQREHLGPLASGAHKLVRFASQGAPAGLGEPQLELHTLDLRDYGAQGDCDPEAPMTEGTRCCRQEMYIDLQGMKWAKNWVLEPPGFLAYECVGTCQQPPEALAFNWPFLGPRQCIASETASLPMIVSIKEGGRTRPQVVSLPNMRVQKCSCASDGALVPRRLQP

[4] = molecular target: Calmodulin-1 (Homo sapiens) (UniProt P0DP23); experiment: CALM1 binders on microarrays, EGTA buffer, profiling panel, biochemical, small-molecule microarray, Cy5-labelled CALM1 (AID 1111); conditions: Cy5-CALM1 binding fluorescence, higher = more signal;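 also: labelled calmodulin applied in Tris saline Tween buffer holding calcium plus EGTA and DTT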
[5] = molecular target: Calmodulin-1 (Homo sapiens) (UniProt P0DP23); experiment: calcium-bound CALM1 binders on microarrays, profiling panel, artefact control for SMM control-protein annotation, biochemical, small-molecule microarray, Cy5-labelled CALM1, plus calcium (AID 1112); conditions: Cy5-CALM1 binding fluorescence, higher = more signal;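 also: score merges spot fluorescence with signal to noise from triplicate slides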
[6] = small-molecule microarray binders of probe aWnt5a, primary screen, biochemical, biotinylated probe, 635/667 nm fluorescence (AID 1113); conditions: higher = more signal;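 also: score merges 667 nm fluorescence intensity with signal-to-noise per printed feature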
[7] = small-molecule microarray binders of probe aShh, primary screen, biochemical, biotinylated probe, 635/667 nm fluorescence (AID 1114); conditions: higher = more signal;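 also: probe is biotin-labelled aShh protein from a stem cell growth factor screen; measures binding of labelled protein to compounds printed on the slide; score merges feature fluorescence at 667 nm with signal-to-noise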
[8] = small-molecule microarray binders of probe aNog, primary screen, biochemical, biotinylated probe, 635/667 nm fluorescence (AID 1115); conditions: higher = more signal;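 also: probe is biotinylated aNog protein used at 0.15 µg/mL for 1 h at 4 C; z-score combines 667 nm fluorescence of each spot with its signal to noise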
[9] = molecular target: Torsin-1A-interacting protein 1 (Homo sapiens) (UniProt Q5JTV8); experiment: LAP1 binders from COS7 cell lysate, primary screen, small-molecule microarray, 635/667 nm fluorescence (AID 1116); conditions: COS7-hLAP1 lysate binding, 635 nm fluorescence, higher = more signal
Torsin-1A-interacting protein 1 (Homo sapiens), sequence (Q5JTV8 whole entry, looked up): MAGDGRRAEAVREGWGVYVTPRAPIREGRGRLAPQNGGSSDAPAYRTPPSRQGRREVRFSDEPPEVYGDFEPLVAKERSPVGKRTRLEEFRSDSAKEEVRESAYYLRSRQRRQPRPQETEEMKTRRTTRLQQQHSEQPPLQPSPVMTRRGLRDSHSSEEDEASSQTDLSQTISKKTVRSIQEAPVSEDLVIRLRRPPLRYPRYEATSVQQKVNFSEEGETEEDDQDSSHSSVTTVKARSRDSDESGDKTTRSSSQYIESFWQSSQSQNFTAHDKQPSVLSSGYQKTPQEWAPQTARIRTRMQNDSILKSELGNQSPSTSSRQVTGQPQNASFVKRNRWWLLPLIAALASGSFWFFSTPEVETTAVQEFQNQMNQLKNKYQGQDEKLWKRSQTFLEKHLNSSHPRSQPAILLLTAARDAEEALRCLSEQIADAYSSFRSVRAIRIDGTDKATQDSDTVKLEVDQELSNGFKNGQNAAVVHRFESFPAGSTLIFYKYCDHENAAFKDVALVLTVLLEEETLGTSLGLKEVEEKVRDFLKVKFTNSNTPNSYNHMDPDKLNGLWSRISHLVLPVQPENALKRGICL

[10] = molecular target: Alpha-bungarotoxin (Bungarus multicinctus) (UniProt P60615); experiment: alpha-bungarotoxin binders on microarray, profiling panel, artefact control for SMM control protein annotation, biochemical, small-molecule microarray, Alexa647 label, 635/667 nm fluorescence (AID 1117); conditions: alpha-BTX-A647 binding fluorescence, higher = more signal
Alpha-bungarotoxin (Bungarus multicinctus), sequence (P60615 whole entry, looked up): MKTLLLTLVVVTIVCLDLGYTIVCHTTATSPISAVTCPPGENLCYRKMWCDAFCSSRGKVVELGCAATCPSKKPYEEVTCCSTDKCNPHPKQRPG

Albumin (Bos taurus) = Albumin (Bos taurus) (UniProt P02769); experiment: bovine serum albumin binders on microarray, profiling panel, artefact control for SMM control protein annotation, biochemical, small-molecule microarray, Alexa647 label, 635/667 nm fluorescence (AID 1118); conditions: BSA-A647 binding, fluorescence 635 nm, higher = more signal;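 also: score merges 667 nm emission intensity and signal-to-noise per printed compound spot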
Albumin (Bos taurus), sequence (P02769 whole entry, looked up): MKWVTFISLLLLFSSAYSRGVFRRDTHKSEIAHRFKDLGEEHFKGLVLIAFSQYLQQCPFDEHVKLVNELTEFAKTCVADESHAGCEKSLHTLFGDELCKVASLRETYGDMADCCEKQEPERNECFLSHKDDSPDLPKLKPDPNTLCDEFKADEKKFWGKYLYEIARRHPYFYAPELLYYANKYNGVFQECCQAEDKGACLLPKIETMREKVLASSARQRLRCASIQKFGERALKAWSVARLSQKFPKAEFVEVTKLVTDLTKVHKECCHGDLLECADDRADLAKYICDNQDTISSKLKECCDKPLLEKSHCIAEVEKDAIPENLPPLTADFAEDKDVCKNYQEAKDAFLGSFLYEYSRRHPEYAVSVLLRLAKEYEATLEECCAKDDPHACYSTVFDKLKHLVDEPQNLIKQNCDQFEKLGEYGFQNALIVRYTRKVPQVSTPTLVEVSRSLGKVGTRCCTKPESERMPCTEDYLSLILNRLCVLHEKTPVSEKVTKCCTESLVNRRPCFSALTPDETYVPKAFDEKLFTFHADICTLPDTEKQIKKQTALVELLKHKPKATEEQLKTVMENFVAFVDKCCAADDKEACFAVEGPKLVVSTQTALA

[11] = small-molecule microarray binders of probe aXIP, primary screen, biochemical, NeuroSMM set, 635/667 nm fluorescence (AID 1119); conditions: higher = more signal, called active from +8 up or from −8 down;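 also: probe is the protein aXip251-270 applied at 1 µg/mL to compound-printed slides; binding of probe to printed compounds measured as 667 nm fluorescence plus signal to noise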
[12] = small-molecule binders of probe aNOTCH3, primary screen, biochemical, small-molecule microarray, 635/667 nm fluorescence (AID 1120); conditions: higher = more signal;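 also: probe is a biotin-tagged antibody raised against NOTCH3 rather than NOTCH3 protein; score merges spot fluorescence near 667 nm with spot signal to noise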
[13] = small-molecule binders of probe aNOTCH2, primary screen, biochemical, small-molecule microarray, 635/667 nm fluorescence (AID 1121); conditions: higher = more signal;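 also: score merges feature fluorescence read at 667 nm with its signal to noise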
[14] = molecular target: Carbonic anhydrase 2 (Homo sapiens) (UniProt P00918); experiment: CAII small-molecule binders, profiling panel, biochemical, small-molecule microarray, Alexa647-labelled CAII (AID 1122); conditions: CAII-A647 binding fluorescence, higher = more signal
[15] = COS7 lysate on small-molecule microarray, probe aHis, 635 nm (AID 1123); conditions: COS7 cell lysate, fluorescence, higher = more signal;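 also: z-score combines 667nm fluorescence intensity with signal-to-noise per printed compound spot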
[16] = compound binding in COS7 lysate, probe aLAP1, primary screen, cell lysate, small-molecule microarray (AID 1124); conditions: probe aLAP1, fluorescence, higher = more signal;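 also: lysate comes from COS7 cells expressing LAP1 and is applied at 0.3 µg/mL; score merges spot fluorescence near 667 nm with signal-to-noise over triplicate slides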
Sam68 (KHDRBS1) = experiment: Sam68 small-molecule binders, primary screen, biochemical, small-molecule microarray, 635 nm fluorescence (AID 1125); conditions: small-molecule microarray binding, higher = more signal;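 also: score merges 667 nm channel intensity with signal to noise over triplicate slides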
[17] = system: Chordin-like protein 2 (CHRDL2); experiment: CHRDL2 small-molecule binders, primary screen, biochemical, small-molecule microarray, 635 nm fluorescence (AID 1126); conditions: small-molecule microarray binding, fluorescence 635 nm; higher = more signal;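 also: printed compound slides probed with Chrdl2 protein at 4 µg/mL for 1 h at 4 C; score merges 667 nm emission intensity with signal to noise over three replicate slides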
[18] = molecular target: Concanavalin-A (Canavalia ensiformis) (UniProt P02866); experiment: ConA small-molecule binders, primary screen, artefact control for SMM control protein annotation, biochemical, small-molecule microarray, Alexa647 label, 635 nm (AID 1127); conditions: ConA-A647 binding fluorescence, higher = more signal;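 also: z combines 667 nm emission intensity with signal-to-noise across three replicate slides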
Concanavalin-A (Canavalia ensiformis), sequence (P02866 whole entry, looked up): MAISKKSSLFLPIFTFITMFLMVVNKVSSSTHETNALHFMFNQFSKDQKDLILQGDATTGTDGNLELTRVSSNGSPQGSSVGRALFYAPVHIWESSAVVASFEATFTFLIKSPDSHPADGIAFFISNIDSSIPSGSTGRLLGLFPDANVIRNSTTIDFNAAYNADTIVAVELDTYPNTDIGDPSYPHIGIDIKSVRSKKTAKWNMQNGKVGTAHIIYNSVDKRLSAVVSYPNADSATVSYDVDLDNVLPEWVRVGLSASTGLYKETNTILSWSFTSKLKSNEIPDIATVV

SMILES	composite z-score [1]	z-score [2]	composite z-score [3]	composite z-score [4]	composite z-score [5]	composite z-score [6]	composite z-score [7]	composite z-score [8]	composite z-score [9]	composite z-score [10]	composite z-score (Albumin (Bos taurus))	composite Z-score [11]	composite z-score [12]	composite z-score [13]	composite z-score [14]	composite z-score [15]	composite z-score [16]	composite z-score (Sam68 (KHDRBS1))	composite z-score [17]	composite z-score [18]
CCCCCN1CC=CC23O[C@@H]4C=CCOC(=O)[C@@H]4[C@H]2C(=O)N(CCO)[C@@H]3C1=O (stereo not given in full)	0.673	0.644	-0.397	-0.343	0.595	-0.172	-0.138	-0.305	0.665	-0.514	-0.141	0.403 (inactive)	-0.221	-0.14	0.907	1.28	-0.0117	-0.263	-1.33	-0.502
C=C(COC)C(=O)CC[C@@H](OC(=O)c1cccnc1)c1ccccc1OCCO	-1.05	-3.82	0.078	-1.08	-0.497	-0.096	-0.0553	0.412	0.519	-0.387	-0.726	0.245 (inactive)	0.0237	-0.0681	0.758	0.105	-0.377	-0.356	0.349	0.484
CCOC(=O)C=Cc1ccccc1O	1.22	-2.36	0.233	-0.166	-0.72	-0.0462	0.151	-0.0381	0.0446	0.377	0.725	-0.116 (inactive)	0.186	0.0295	0.188	0.466	0.163	1.01	0.0871	0.591
C=C(/C(=C/C[C@H](OC(=O)c1ccncc1)c1ccccc1OCCO)c1cnc2ccccc2c1)C(C)C	1.41	-2.63	1.05	0.547	-0.558	0.0374	0.172	-0.0809	0.358	1.73	0.706	0.0746 (inactive)	0.145	-0.126	0.566	0.443	0.0737	1.31	1.18	1.19
COCC1=C2[C@@H](CCc3ccccc3)OB(O)C[C@@H]2[C@@H]2C(=O)N(C)C(=O)[C@@H]2C1	-0.152	-1.2	0.211	-0.344	-0.294	-0.0405	-0.138	-0.205	0.226	-0.273	0.229	0.289 (inactive)	-0.0918	-0.108	0.21	0.06	-0.179	0.106	0.5	-0.141
CO[C@H]1O[C@H](CO)[C@@H](OC(=O)c2ccc(Br)cc2)[C@@H]2OC(=O)[C@H](Cc3ccccc3)C/C=C/C[C@@H](Cc3ccccc3)C(=O)O[C@@H]12	0.79	-3.01	0.109	0.575	-0.662	-0.275	-0.23	-0.542	0.706	0.142	0.776	0.726 (inactive)	0.0971	-0.15	0.704	0.186	1.07	-0.148	0.136	0.599
O=C1C2C=CC(C(O)c3ccco3)N(Nc3ccccc3)C2C(=O)N1c1ccccc1 (stereo not given)	-0.335	0.305	-0.756	-0.136	0.245	-0.006	0.0121	0.181	-0.479	-0.0188	0.507	0.0089 (inactive)	-0.153	-0.141	0.757	0.467	-0.102	-0.161	-0.727	-0.222
CN1C(=O)[C@@H]2[C@@H](CC(COc3ccccc3)=C([C@H](O)CCc3ccccc3)[C@@H]2CO)C1=O	-0.531	-0.113	0.0752	-0.548	-0.343	-0.243	-0.304	-0.398	0.0197	-0.278	-0.112	0.252 (inactive)	-0.0343	-0.201	0.0456	-0.492	-0.525	0.0336	0.0213	-0.0217
CCOC(=O)C1=CCC(c2ccccc2)N(S(=O)(=O)c2ccc([N+](=O)[O-])cc2)C1 (stereo not given)	0.992	-1.93	-0.276	-0.36	-0.0871	-0.147	0.0048	-0.425	0.853	-0.165	0.193	-0.275 (inactive)	-0.0077	-0.108	0.0862	1.07	0.173	0.439	0.0332	-0.104
NC(=O)N1C(=O)C2C(C1=O)C1C=C(CCCO)C2C(C2CC2)N1Cc1cccc(OC(F)(F)F)c1 (stereo not given)	0.504	-1.4	-0.219	-0.143	0.2	-0.173	-0.138	0.56	0.691	-0.187	0.858	0.547 (inactive)	-0.349	-0.179	0.653	0.518	-0.0171	0.588	-0.489	0.221
COc1cc(NN2C(C(O)c3ccccc3)C=CC3C(=O)N(C)C(=O)C32)cc(OC)c1OC (stereo not given)	1.35	-0.928	0.222	0.533	-0.171	0.0437	0.151	0.521	0.891	0.544	0.566	1.13 (inactive)	0.12	-0.0817	0.781	1.73	0.481	1.3	-0.179	0.659
